An excerpt weighted towards active compounds, which were near 9.5% of everything screened.
Tau fluor counter = counter-screen for tau fibril formation inhibitors. tau K18 P301L Alexa594 fluorescence, heparin fibrillization. Potency, µM (top dose mostly 57.7 µM), inactives show top-dose activity change, negative = decrease. 0.93% of 280,000 active. AID 1463; further: nearly all actives have a fitted effect of over 55% in size
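Human tau K18 P301L (15 uM unlabeled, 0.24 uM Alexa 594-labeled) in 100 mM sodium acetate pH 7 with 20 uM heparin, 6 hr at 37 C. ThT 30 uM added, 1 hr ambient; Alexa 594 FP and total fluorescence read at 555/632 nm.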
NPSR antagonist = neuropeptide S receptor (human) antagonism, cAMP. Q6W5P4. CHO-NPSR cells, cAMP TR-FRET, antagonist mode. Potency, µM (highest dose often 38.3 µM), without a hit: top-dose activity change, negative = inhibition, hits mostly inhibitors. 1% of 220,000 active. AID 1461; further: nearly all actives have a fitted effect of over 50% in size
Tau fibril FP = blocks human tau fibril formation measured by polarization; P10636; K18 P301L tau heparin fibrillization, Alexa594 FP, 6 h; Potency, µM (series often up to 57.7 µM), inactives show at the top dose activity, negative = inhibition, hits mostly inhibitors; 0.39% of 280,000 active; further: nearly all actives have a fitted effect of over 55% in size
Target sequence (P10636 561-689 P618L limits assumed): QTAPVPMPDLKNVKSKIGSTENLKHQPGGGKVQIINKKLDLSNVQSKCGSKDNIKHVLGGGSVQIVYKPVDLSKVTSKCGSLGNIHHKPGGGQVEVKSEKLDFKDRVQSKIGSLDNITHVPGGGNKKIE
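Human K18 P301L fragment (15 uM unlabeled plus 0.24 uM Alexa 594-labeled) in 100 mM sodium acetate pH 7 with compound, aggregation induced by 20 uM heparin for 6 hr at 37 C. ThT (30 uM) added for 1 hr, then Alexa 594 FP read.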
Tau ThT inhib = tau fibrillization inhibition (ThT binding). recombinant tau K18 P301L (four-repeat tau fragment), heparin-induced fibrillization, ThT fluorescence. Potency, µM (top dose mostly 57.4 µM), inactives show at the highest dose activity, negative = inhibition, most hits filed as inhibitors. 2.1% of 270,000 active. AID 1460; further: nearly all actives have a fitted effect of over 55% in size
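Heparin-induced fibrillization of the P301L-mutant K18 repeat-domain fragment of human tau was followed by ThT binding in quantitative high-throughput format.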
HPGD inh = HPGD (human) dehydrogenase inhibition; P15428; purified HPGD, NADH fluorescence kinetic, PGE2 substrate; Potency, µM, for inactives: at the highest dose activity change, negative = inhibition, actives largely listed as inhibitors; 4.3% of 150,000 active; AID 894; active means well fitted inhibition curve with a large enough effect, not every such curve was filed as active; inconclusive means small, poorly fitted or top-dose-only effect, or another doubt; inactive means no such curve, though single readings can be large or run the other way
Target sequence (P15428 whole entry, looked up): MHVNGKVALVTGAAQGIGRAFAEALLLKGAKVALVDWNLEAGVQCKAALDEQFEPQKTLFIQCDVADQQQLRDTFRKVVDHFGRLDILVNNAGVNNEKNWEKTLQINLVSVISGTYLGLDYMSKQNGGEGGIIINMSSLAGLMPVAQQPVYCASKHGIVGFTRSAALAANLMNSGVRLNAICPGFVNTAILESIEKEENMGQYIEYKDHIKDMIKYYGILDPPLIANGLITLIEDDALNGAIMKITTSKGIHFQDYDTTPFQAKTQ
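20 nM HPGD preincubated 15 min at room temperature with compound in 50 mM Tris-HCl pH 8, 0.01% Tween 20. Started with 1 mM NAD+ and 30 uM prostaglandin E2; NADH fluorescence (360/450 nm) read 5 times over 30-s intervals, last minus first.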
ALDH1A1 block = blocks purified human ALDH1A1 activity. Purified ALDH1A1, NADH fluorescence, propionaldehyde substrate. AID 1030. 7.3% of 220,000 active. Potency, µM (top dose mostly 75.3 µM), for the others: at the highest dose activity, negative = inhibition, usual class: inhibitors. P00352; active means well fitted inhibition curve with a large enough effect, not every such curve was filed as active; inconclusive means small, poorly fitted or top-dose-only effect, or another doubt; inactive means no such curve, though single readings can be large or run the other way;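 further: plate controls were no enzyme wells and a reference inhibitor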
* marks the source's active call; other numbers are inactive results; ? = inconclusive; / = no result given; [ ] = remark or other dose. Unless noted, the call rests on the fitted dose curve; in most records, active means well fitted curve in the direction sought with a large enough effect; inconclusive means small, poorly fitted or top-dose-only effect, or another doubt; inactive means no such curve, though single readings can be large; an effect the other way counts as inactive or inconclusive. Unless noted, on the % scale 0 is the no-effect control and ±100 the full control effect; potency means the concentration at half of the fitted maximal effect.

SMILES | Tau fluor counter | NPSR antagonist | Tau fibril FP | Tau ThT inhib | HPGD inh | ALDH1A1 block
CCOC(=O)Cc1csc(NC(=O)c2ccc(C)cc2)n1 | -12% | -3% | -5% | -12% | / | 9%
CCOc1ccc(NS(=O)(=O)c2ccc(N)cc2)cc1 | -7% | -1%[46.1 µM] | 5% | -10% | -10% | 6%
c1cc(CNc2ccc(N3CCOCC3)cc2)ccn1 | ? | -22%[46.1 µM] | ? | 22µM* | -3% | -13%
O=C(NCCc1cccs1)c1ccc(Cn2c(SCc3ccc(F)cc3)nc3cccnc32)cc1 | -15% | / | 3% | 8% | / | /
C=CCSC1=Nc2sccc2C2=NC(=O)CN12 | -8% | -1%[46.1 µM] | 3% | -18% | -9% | 14µM*
CCc1ccc(NC(=O)Cn2nc(C(F)(F)F)c3c2CCC3)cc1 | -15% | -12%[46.1 µM] | -7% | -2% | -17% | 6%
O=C(NNC(=S)Nc1ccc(Cl)cc1Cl)c1ccc(N2CCOCC2)c([N+](=O)[O-])c1 | ? | -17% | ? | 5µM* | ? | 0.45µM*
CCCCC#CC1C=CC(OC(C)=O)C(COC(C)=O)O1 (stereo not given) | -8%[11.6 µM] | / | ? | -32%[11.5 µM] | / | 3.5µM*
CCOc1ccc(NC(=O)Cc2ccccc2)cc1 | -8% | 18% | 6% | -2% | 13µM* | 2%
CCOC(=O)c1c(N)ssc1=S | -27% | -11%[46.1 µM] | 11µM* | 7.9µM* | 25µM* | 3.2µM*
CCOC(=O)c1[nH]c2ccc(OC)cc2c1NC(=S)N1CCN(c2cccc(Cl)c2)CC1 | 7% | -6% | 10% | 10% | -17% | ?
CCOc1cc(N2CCOCC2)c(OCC)cc1NC(=O)CC12CC3CC(CC(C3)C1)C2 | 5% | 10µM* | 1% | 4% | -16% | 4.5µM*
O=C(NNC(=S)NC1CCCCC1)c1ccc2c(c1)OCO2 | -7% | 0%[46.1 µM] | 1% | -5% | -13% | -11%
COc1ccc(/C=N/NC(=O)CC(=O)NC2CCCCC2)cc1 | -5% | 1% | -2% | -6% | / | -8%
NC(=O)CSCc1c(Cl)cccc1Cl | 7% | -1%[46.1 µM] | 6% | -6% | 2% | 1%
CCCCC(=O)Nc1c(C)cc(C)cc1Cl | -2% | 1%[46.1 µM] | 0% | -5% | 35µM* | -9%
CCCOc1ccc(-c2nn(-c3ccccc3)cc2/C=C2\SC(N)=NC2=O)cc1 | -26% | 4µM* | -14% | 8% | ? | 12%
CCCN1C(=O)S/C(=C/c2ccc(N3CCOCC3)o2)C1=O | ? | -26% | ? | ? | / | /
O=C(CSc1nnc(Cc2cccs2)n1Cc1ccco1)Nc1ccc(Br)cc1 | -24% | ? | 7% | ? | ? | 20µM*
CCCCOc1ccc(C(=O)Nc2ccc(N3CCN(C(C)=O)CC3)cc2)cc1 | -23% | -1%[46.1 µM] | ? | ? | -23% | ?
COc1cc(CNc2ccc(O)cc2)cc(Br)c1OCc1ccccc1 | 13µM*[quencher] | 47% | ? | 25µM* | / | ?
CCOC(=O)N1CCN(C(=O)CSc2nc(-c3cccc(C)c3)ns2)CC1 | -17% | -15%[46.1 µM] | -5% | ? | ? | ?
COc1ccc(NC(=O)Nc2ccc(N3CCOCC3)c3nonc23)c(OC)c1 | -21% | 11% | -10% | ? | / | -7%
COc1ccc(-c2cccc(C3CC=CC4C3C(=O)N(Cc3ccccc3)C4c3ccc4ccccc4c3)c2)cc1 (stereo not given) | 25% | -29% | -8% | 17% | / | /
COC(=O)c1ccc(O)c(Sc2cc(C(=O)OC)ccc2O)c1 | ? | -8%[46.1 µM] | 1% | ? | 4µM* | 13µM*
SMILES | Tau fluor counter | NPSR antagonist | Tau fibril FP | Tau ThT inhib | HPGD inh | ALDH1A1 block
Cc1ccc(S(=O)(=O)n2nc(OC(=O)c3cccs3)cc2N)cc1 | -18% | -3%[46.1 µM] | -4% | ? | -12% | 2µM*
O=C1CCC(C(=O)N(c2ccccc2)C2(C(=O)NC3CCCCC3)CCCCC2)N1 (stereo not given) | -9% | -13%[46.1 µM] | -14% | -15% | / | 7.1µM*
Cc1ccccc1-n1c(SCC(=O)c2cc(C)n(C)c2C)nnc1-c1cccnc1 | -12% | -27%[46.1 µM] | 5% | -14% | 25µM* | ?
O=C(CNC(=O)c1cccs1)OCC(=O)c1ccccc1 | -9% | 9%[46.1 µM] | -9% | -1% | -13% | 6%
CCOc1ccc(CCNC(=O)c2nn(C)c3c2CSc2ccc(C)cc2-3)cc1OCC | -17% | / | 8% | ? | / | /
CCOC(=O)c1c(N)sc(C(=O)N2CCCCCC2)c1C | 0% | -5%[46.1 µM] | 4% | -2% | / | ?
O=C(CSc1nc2ccccc2c(=O)[nH]1)c1ccccc1 | -5% | -8%[46.1 µM] | ? | -7% | 13µM* | ?
COc1ccc(S(=O)(=O)N2CCN(Cc3ccc4c(c3)OCO4)CC2)cc1C | -11% | / | -5% | -10% | / | /
COc1ccc(NCC(=O)Nc2ccc(Br)cc2F)c(OC)c1 | ? | 8% | -3% | ? | / | 1.6µM*
Cc1ccc(C(C(=O)NC(C)(C)C)N(Cc2cccnc2)C(=O)C(=O)NC2CCCCC2)o1 (stereo not given) | -4% | -5% | 5% | -13% | / | -11%
Cc1ccccc1NC(=O)c1ccc(-c2ccc(Cl)cc2Cl)o1 | -22% | -30%[46.1 µM] | -4% | ? | ? | ?
C=CCn1c(SCC(=O)Nc2sccc2C(N)=O)nc2sc(CC)cc2c1=O | ? | ? | -8% | -6% | -5% | ?
COc1ccc(NC(=O)CN2CCN(CC(=O)Nc3ccccc3F)CC2)cc1OC | -11% | -29%[46.1 µM] | 1% | -13% | -9% | 22µM*
O=C(NC1CC(=O)N(c2ccc(F)cc2)C1)C(c1ccccc1)c1ccccc1 (stereo not given) | -20% | / | ? | 3% | / | /
COc1cccc(N2CC(NC(=O)c3ccc(S(=O)(=O)N4CCOCC4)cc3)CC2=O)c1 (stereo not given) | -1% | / | -7% | -5% | / | /
Cc1ccc(NC(=O)c2ccc(CNS(=O)(=O)c3ccc4c(c3)C(C)(C)C(=O)N4C)cc2)cc1C | -28% | / | 4% | -5% | / | /
CC1(C)CC(=O)c2cnc(N)nc2C1 | 2% | -2%[46.1 µM] | 7% | -5% | -12% | ?
COc1ccc(NC(=S)NC(NC(=O)c2cccc(Cl)c2)C(Cl)(Cl)Cl)c([N+](=O)[O-])c1 (stereo not given) | ? | 10µM* | 12% | ? | -12% | 18µM*
CCOc1cc(/C=C2/SC(=S)NC2=O)ccc1OC(=O)c1ccco1 | -22% | -40% | ? | 13µM* | / | 8.9µM*
COc1ccc(OC)c(/C=C/c2nc3ccccc3c(=O)n2-c2ccc(F)c(Cl)c2)c1 | -10% | / | 3% | 14% | / | /
N#CCSc1nc2ccccc2c2nc3ccccc3n12 | -25% | -2% | 1% | ? | -21% | 4%
CCn1c(C)nc2cc(C(=O)NNC(=S)Nc3ccccc3Cl)ccc21 | -7% | 5%[46.1 µM] | 5% | ? | -25% | 32µM*
CC(C)OC(=O)c1c2c(n3ccccc13)C(=O)c1ccccc1C2=O | ? | -1% | -1% | 11µM* | -13% | ?
